About 83,000 compounds went through this panel and 20% of them were active in at least one assay; those are over-represented in the sample as a whole.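 Testing used 96-well plates and a 48-hour single-concentration exposure. Example: -40 means 40% of the starting cells died.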 Calls of active or inactive are those of the source. How the source made its calls: active means growth percent below 10; inactive means the rest.

This experiment deals with MDA-MB-468 breast. The experiment can be described thus: NCI-60 one-dose screen, 48 h (100 = growth as untreated, 0 = no growth, -100 = all killed). The note with it: 10 µM unless noted.
In the case of `Cc1n(Cc2ccc3ccccc3c2)cc[n+]1Cc1ccc2ccccc2c1`, the growth was -22.8% (active).

On to `COc1cc(C2CC(c3cccc(Br)c3)=NN2C(C)=O)cc(OC)c1OC` (configuration not stated), for which the growth is 24.1% (inactive).

Regarding `Clc1ccc2sc(-c3ccccc3)nc2c1`, the growth was 68.9% (inactive).

Consider `c1ccc(Nc2nc(Nc3ccccc3)nc(Nc3ccccc3)n2)cc1`, for which the growth is 93.8% (inactive).

Consider `C=C(C=O)[C@@H]1CC[C@]2(CO)CC[C@]3(C)[C@H](CC[C@@H]4[C@@]5(C)CCCNC(C)(C)[C@@H]5CC[C@]43C)[C@@H]12`, for which the growth is 48.6% (inactive).

`COc1ccc(C2CC(c3ccc(N(C)C)cc3)=NN2c2ccc(S(N)(=O)=O)cc2)cc1` (configuration not stated): the growth was 57.6% (inactive).

`N#Cc1nc(-c2ccccc2)oc1S(=O)(=O)N1CCN(CCc2ccccn2)CC1`: the growth was 25.7% (inactive).

On to `O=C(N/N=C\c1cccc([N+](=O)[O-])c1)N/N=C/c1cccc([N+](=O)[O-])c1`, for which the growth is 82% (inactive).

For `CC1=C[C@H]2c3c(c(O)c(O)c4oc(-c5ccccc5)cc(=O)c34)[C@H](c3cc(O)c(O)c4oc(-c5ccccc5)cc(=O)c34)[C@H]2C(C)(C)C1`, the growth is 14.2% (inactive).

As to `CNC1=CC(=O)c2c(C(=O)OC)c(C)[n+]([O-])c(C)c2C1=O`, the growth was 34.7% (inactive).

Consider `Cc1cc(Cl)cc(Cc2cc(Cl)cc(C)c2O)c1O`, for which the growth was 50.2% (inactive).

In the case of `C=C(C)[C@@H]1CC[C@]2(C(=O)ON)CC[C@]3(C)[C@H](CC[C@@H]4[C@@]5(C)C/C(=C/c6ccc(Br)cc6)C(=O)C(C)(C)[C@@H]5CC[C@]43C)[C@@H]12`, the growth was 73.2% (inactive).

In the case of `O=C(Nc1ncc(Cc2cccc(C(F)(F)F)c2)s1)c1ccc2c(c1)OCCO2`, the growth is 15.6% (inactive).

Turning to `Cc1ccc(S(=O)(=O)Nn2c3c(cc(-c4nc5ccccc5s4)c2=O)CCCCCC3)cc1`, the growth was 110% (inactive).

As for `Cc1nc(/N=C(N)/N=C(\N)c2cccc(Br)c2)sc1C`, the growth was 32.5% (inactive).

Turning to `c1ccc(N2CCN(c3nncc4ccccc34)CC2)nc1`, the growth was 93.3% (inactive).

With `O=C1C=CC(=O)N1c1ccccc1N1C(=O)C=CC1=O`, the growth is 104% (inactive).

In the case of `O=C1OC(c2ccc(-c3ccccc3)cc2)=C/C1=C/C=C/c1ccccc1`, the growth is 99.7% (inactive).

As to `O=[N+]([O-])c1cc(Cl)cc(Cl)c1O`, the growth is 104% (inactive).

Take `Clc1ccc2c(NCCCN3CCOCC3)c3oc4ccccc4c3nc2c1`: the growth was 35.7% (inactive).

`Fc1ccc(Nc2nc(Nc3ccc(-c4nc5ccccc5[nH]4)cc3)c3cn[nH]c3n2)cc1`: the growth was -22.1% (active).

With `C=C1C(=O)O[C@H]2[C@H]1CC/C(COC(=O)/C=C\C(=O)NCc1ccc(Cn3c(=O)sn(CCCl)c3=O)cc1)=C\CC[C@@]1(C)O[C@@H]21`, the growth was 43% (inactive).

Consider `C[C@@H](Nc1c(C#N)cnc2ccc(-c3cnc(Cl)c(NS(C)(=O)=O)c3)cc12)c1ccccc1`, for which the growth was -36% (active).

Regarding `O=C(Nc1ccc2ncnc(Nc3ccc(Oc4cccc(F)c4)c(Cl)c3)c2c1)c1ccc(CN2CCOCC2)cc1`, the growth is 18.8% (inactive).

Take `O=C(Nc1cccc(Cl)c1)Nc1nccs1`: the growth was -0.235% (active).

With `CCc1cc2c(cc1Cl)nc1c(=O)[nH]c(=O)nc-1n2CCOCC(C)C`, the growth is 43.8% (inactive).

In the case of `COc1cccc(-c2nn(-c3ccccc3)cc2-c2ccnc(NCCNC(=O)Nc3ccccc3)c2)c1`, the growth was 49.7% (inactive).

These data come from PubChem BioAssay (NCI).
